27 molecules from PubChem BioAssay (EPA / NIEHS) can be followed below.

The nature of assay [1]: ATG_NFI_CIS: Attagene CIS-FACTORIAL HepG2 Assay for human Nuclear Factor I (NFI) (AID 2282989). The settings on record: HepG2 cis-regulatory reporter, NFI response element transcription; actives raise or lower the signal. In a few lines:
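HepG2, transient MRTU, 24 h exposure; RNA→cDNA→PCR→FAM label→HpaI→CE fluorescence. Bidirectional fit, DMSO = baseline.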

Assay [2] has as its target Myc proto-oncogene protein (Homo sapiens) (UniProt P01106). Description: ATG_Myc_CIS: Attagene CIS-FACTORIAL HepG2 Assay for human Myelocytomatosis (Myc) Proto-Oncogene Transcription Factor (AID 2282990). The following applies: HepG2, Attagene cis-reporter transcription factor activity; actives raise or lower the signal. The gist of the method: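 Fluorescence intensity of reporter-specific cDNA fragments, separated by capillary electrophoresis, gives the signal. Transfected HepG2 cells carrying cis-promoter reporter constructs are incubated with compound for 24 h; DMSO serves as baseline.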

The nature of assay [3]: ATG_NF_kB_CIS: Attagene CIS-FACTORIAL HepG2 Assay for human Nuclear Factor Kappa B (NF-kB) (AID 2282991). The following applies: HepG2 Attagene cis-factorial NF-kB reporter mRNA; actives raise or lower the signal. In a few lines: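 HepG2, transient multi-reporter transfection, cis promoter elements (endogenous TFs). 24 h exposure. Total RNA → RT → PCR → 6-FAM label → HpaI → CE. Gain/loss vs DMSO.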

A short description of assay [4]: ATG_NRF2_ARE_CIS: Attagene CIS-FACTORIAL HepG2 Assay for human Nuclear Factor Erythroid 2 Related Factor 2 (NFR2) response to Antioxidant Response Elements (ARE) (AID 2282992). The settings on record: HepG2 Attagene ARE/NRF2 reporter, transcription factor activity; actives raise or lower the signal. The gist of the method: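 HepG2 cells transiently transfected with multiplexed cis-element reporter constructs, 24 h after chemical dosing; reporter mRNA quantified by RT-PCR, fluorescent primer extension, HpaI digestion and capillary electrophoresis. Bidirectional fit relative to DMSO.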

The nature of assay [5]: ATG_Oct_MLP_CIS: Attagene CIS-FACTORIAL HepG2 Assay for human Octamer-Binding Transcription Factor (Oct) (AID 2282993). The settings on record: HepG2 Attagene cis-factorial Oct reporter, mRNA; actives raise or lower the signal. The gist of the method: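 Multiplexed cis-reporter assay in human liver HepG2 cells, 24 h incubation. Reporter RNA amplified and labelled, then resolved by capillary electrophoresis; DMSO serves as negative control and baseline.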

The target in assay [6] is Cellular tumor antigen p53 (Homo sapiens) (UniProt P04637). Put plainly: ATG_p53_CIS: Attagene CIS-FACTORIAL HepG2 Assay for human p53 Transcription Factor (AID 2282994). The following applies: HepG2 p53 cis-element reporter, Attagene mRNA; actives raise or lower the signal. The gist of the method: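 HepG2 cells transiently transfected with cis-regulated multiple reporter transcription units, dosed 24 h. Reporter mRNA measured by RT-PCR, 6-FAM primer extension, HpaI digestion and capillary electrophoresis; bidirectional fit relative to DMSO.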

Assay [7] can be described thus: BSK_3C_uPAR: BioMAP Diversity Plus: 3C Assay for Urokinase-type plasminogen activator receptor (uPAR) Biomarker Activity (AID 2282998). The settings on record: BioMAP 3C HUVEC, uPAR biomarker ELISA; actives raise or lower the signal. In a few lines: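 Dose primary human umbilical vein endothelial cells, incubate 24 h, measure cell-surface uPAR by ELISA, then fit the signal in both directions against the DMSO negative control.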
In general terms: In an ELISA, binding on a coated surface is turned into a signal by an enzyme label.

Assay [8] in a line: BSK_3C_VCAM1: BioMAP Diversity Plus: 3C Assay for Vascular cell adhesion molecule 1 (VCAM1) Biomarker Activity (AID 2282999). The following applies: BioMAP 3C HUVEC, VCAM1 ELISA, cytokine-stimulated; actives raise or lower the signal. In a few lines:
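Human umbilical vein endothelial cells (3C system), biomarker read by ELISA 24 h after dosing; bidirectional fit against DMSO baseline. Cytotoxicity tracked by SRB total-protein staining in parallel cultures at biomarker time.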

The nature of assay [9]: ATG_M_61_TRANS: Attagene TRANS-FACTORIAL HepG2 Assay for M61 Transcription Factor (Internal Marker) (AID 2282988). The settings on record: HepG2 Attagene TRANS M61 internal marker reporter. The procedure: ATG_TRANS is a cell-based, multiplexed-readout assay that uses HepG2, a human liver cell line, with measurements taken at 24 hours after chemical dosing in a 24-well plate.ATG_M_61_TRANS is one of 30 assay component(s) measured or calculated from the ATG_TRANS assay. It is designed to make measurements of mRNA induction, a form of inducible reporter, as detected with fluorescence intensity signals by Reverse transcription polymerase chain reaction (RT-PCR) and Capillary electrophoresis technology.Data from the assay component ATG_M_61_TRANS was analyzed into 1 assay endpoint. This assay endpoint, ATG_M_61_TRANS, was analyzed in the positive analysis fitting direction relative to DMSO as the negative control and baseline of activity. […] Furthermore, this assay endpoint can be referred to as a secondary readout, because this assay has produced multiple assay endpoints where this one serves a background control function. […]
Human liver HepG2 cells are transiently transfected with multiple reporter transcription units (MRTUs) in 6-well plates using FuGene 6 reagent (Roche; 3 ml FuGene/1 mg DNA). […] A major difference between the CIS and TRANS system is that in CIS activities of endogenous TFs are measured, whereas the TRANS assay evaluates changes in activities of exogenous, chimeric NR-Gal4 proteins. […]

“And” between values parts separate entries of the source, which are not always exact repeats. Equal values may be shown once. Inconclusive results are not listed. The source holds several records for some structures; these can differ, active in one and inactive in another. The source made the active and inactive calls. Rule for the calls: active = hit-call score of the fitted dose curve at least 0.9, where 1 is the maximum; inactive = score below 0.9.

Sequence of Cellular tumor antigen p53 (Homo sapiens) (P04637 whole entry, looked up): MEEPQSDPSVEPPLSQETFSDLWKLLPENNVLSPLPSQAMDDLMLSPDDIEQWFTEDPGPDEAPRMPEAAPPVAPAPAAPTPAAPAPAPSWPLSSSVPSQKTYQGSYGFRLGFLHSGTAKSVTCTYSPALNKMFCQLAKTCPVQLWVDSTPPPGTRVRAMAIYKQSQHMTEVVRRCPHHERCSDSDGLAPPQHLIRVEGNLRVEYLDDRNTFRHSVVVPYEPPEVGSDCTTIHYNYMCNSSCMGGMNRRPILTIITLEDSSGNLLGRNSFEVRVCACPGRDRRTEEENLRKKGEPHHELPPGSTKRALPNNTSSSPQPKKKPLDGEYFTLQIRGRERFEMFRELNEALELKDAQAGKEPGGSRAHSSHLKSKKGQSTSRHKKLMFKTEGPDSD
Sequence of Myc proto-oncogene protein (Homo sapiens) (P01106 whole entry, looked up, the tested form may be a part): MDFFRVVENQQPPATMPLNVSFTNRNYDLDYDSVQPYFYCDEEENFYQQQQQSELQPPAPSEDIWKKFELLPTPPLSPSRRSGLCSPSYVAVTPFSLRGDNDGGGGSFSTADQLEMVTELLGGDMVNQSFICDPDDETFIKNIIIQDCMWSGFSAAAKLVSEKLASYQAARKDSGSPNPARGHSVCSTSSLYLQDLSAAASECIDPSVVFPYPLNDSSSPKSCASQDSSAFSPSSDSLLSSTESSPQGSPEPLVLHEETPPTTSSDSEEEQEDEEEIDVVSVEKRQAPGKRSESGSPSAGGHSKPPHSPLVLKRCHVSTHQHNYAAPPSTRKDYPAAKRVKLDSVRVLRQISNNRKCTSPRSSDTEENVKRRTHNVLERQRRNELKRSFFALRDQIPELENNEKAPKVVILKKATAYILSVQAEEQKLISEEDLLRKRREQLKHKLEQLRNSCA

For `COc1cc([N+](=O)[O-])ccc1N`, the call in assay [1], in assay [2], in assay [3], in assay [4], in assay [5] and in [6] was inactive.

As usually defined, the AC50 is the concentration giving half of the maximal activity seen. Take `CCC(C)c1ccccc1O` (centres undefined): the molecule was called inactive in assay [1], in assay [2], in [3], in [4], in assay [5] and in [7]. In [8], the result was inactive. For the same molecule, the half-maximal activity concentration (AC50) in assay [4] was 74.7 µM (active).

Regarding `c1cnc2c(c1)ccc1cccnc12`, the result in [1], in [2], in assay [3], in [4] and in [5] was inactive. The AC50 in [3] was 100 µM (active); in assay [4] it was 3.04 µM (active); in assay [5] it was 155 µM (active); in assay [6] it was 6.68 µM (active) and 6 µM (active).

For `O=C(OC(=O)C(F)(F)C(F)(F)F)C(F)(F)C(F)(F)F`, the call in [1], in assay [2], in assay [3], in assay [4], in assay [5] and in assay [6] was inactive.

As to `CCCCCCCCCCCC[N+](C)(C)CCCCCCCCCCCC`, the call in assay [1] and in assay [3] was inactive. In addition, the half-maximal activity concentration (AC50) in assay [2] is 100 µM (active); in assay [4], 10.4 µM (active); in assay [5], 5.23 µM (active); in [6], 10.4 µM (active).

For the molecule `COC(=O)CC(C(C)=O)C(=O)OC` (centres undefined), the molecule was classed as inactive in [1], in assay [2], in assay [3], in assay [4], in assay [5] and in [6].

Take `CCc1ccccc1O`: the molecule was classed as inactive in [1], in assay [2], in assay [3] and in [5]. Further, the concentration at half-maximal activity (AC50) in assay [4] is 37.1 µM (active).

`O=C(CC(=O)C(F)(F)C(F)(F)C(F)(F)F)c1cccs1`: the call in assay [1], in [2], in [3], in assay [5] and in assay [6] was inactive. Moreover, the half-maximal activity concentration (AC50) in [4] was 12.9 µM (active) and 20.2 µM (active); in [5], 9.28 µM (active); in assay [7], 46.7 µM (active) and 30 µM (active); in assay [8], 45.3 µM (active) and 48.7 µM (active).

As for `O=C(O)C(F)(F)OC(F)(F)C(F)(F)OC(F)(F)C(F)(F)OC(F)(F)C(F)(F)C(F)(F)C(F)(F)F`, the concentration at half-maximal activity (AC50) is 80.8 µM (active) in assay [1]; 11.9 µM (active) in assay [2]; 27.5 µM (active) in [3]; 4.04 µM (active) in assay [4]; 34 µM (active) and 29.7 µM (active) in assay [5]; 27.4 µM (active) in [6]. Further, the concentration at half-maximal activity (AC50) in [7] was 21.3 µM (active) and 23 µM (active); in assay [8] it was 52.2 µM (active) and 50.4 µM (active). Besides, the result in assay [1], in assay [2], in assay [3], in [4] and in assay [6] was inactive.

On to `Cc1ccccc1C(OCCN(C)C)c1ccccc1` (centres undefined), for which the call in assay [1], in [2], in assay [3], in [4] and in assay [5] was inactive. Besides, the AC50 in assay [4] is 71.4 µM (active); in assay [5], 119 µM (active); in assay [6], 52.6 µM (active) and 88.3 µM (active).

With `CCOC(=O)c1nc(C(Cl)(Cl)Cl)n(-c2ccc(Cl)cc2Cl)n1`, the outcome in assay [9], in assay [1], in assay [3] and in assay [5] was inactive. Further, the values for the half-maximal activity concentration (AC50) in assay [2] and in assay [4] were 24.5 µM (active) and 26.8 µM (active), respectively.

Regarding `CCO[Si](CCC1CCC2OC2C1)(OCC)OCC` (centres undefined), the call in assay [1], in assay [2], in [3], in [4] and in [5] was inactive.

With `c1ccc(CNc2ncnc3c2ncn3C2CCCCO2)cc1` (centres undefined), the outcome in assay [1], in [2], in assay [3], in assay [5] and in assay [6] was inactive. For the same molecule, in assay [4], the AC50 is 19.8 µM (active).

For `O=C(NO)c1ccccc1`, the molecule was called inactive in [1], in assay [2], in [4], in [5], in [7] and in assay [8]. In addition, the AC50 is 22 µM (active) [middle of 4 runs] in assay [3]; 16.2 µM (active) and 18.5 µM (active) in [4]; 35.3 µM (active) [middle of 4 runs] in assay [6].

Turning to `CC(=O)Nc1ccc(S(N)(=O)=O)cc1`, the call in [1], in assay [2], in [3], in assay [4], in assay [5] and in [6] was inactive.

With `O=C1Cc2ccccc2N1c1c(Cl)cccc1Cl`, the result in [1], in [2], in assay [3] and in assay [5] was inactive. Further, the concentration at half-maximal activity (AC50) in assay [4] is 23.2 µM (active).

For `Nc1cc(Cl)c(-c2cc(Cl)c(N)cc2Cl)cc1Cl`, the AC50 in assay [1] is 17.3 µM (active); in [2], 7.12 µM (active); in assay [4], 12.5 µM (active); in assay [5], 11.1 µM (active). In addition, the result in assay [3] and in [6] was inactive.

For the molecule `FC1(F)C=CC(F)(F)C1(F)F`, the molecule was called inactive in assay [1], in assay [2], in assay [3], in assay [4], in assay [5] and in assay [6].

With `CCCCCCCCCCCC[N+](C)(C)Cc1ccccc1`, the molecule was classed as inactive in assay [1], in assay [2], in assay [3] and in assay [4]. The half-maximal activity concentration (AC50) in assay [4] was 9.38 µM (active).

Take `NC(=NCCCCCCN=C(N)/N=C(\N)Nc1ccc(Cl)cc1)/N=C(\N)Nc1ccc(Cl)cc1`: the molecule was called inactive in assay [1], in assay [2], in assay [4], in assay [5] and in [6]. Besides, the half-maximal activity concentration (AC50) in assay [2] is 90.5 µM (active) and 24.6 µM (active); in assay [4], 2.26 µM (active); in assay [5] it was 23.5 µM (active); in assay [6], 8.29 µM (active) and 8.25 µM (active); in assay [7], 2.61 µM (active); in assay [8], 7.92 µM (active).

For the molecule `Clc1ccc2c(Cl)ccnc2c1`, the result in [1], in assay [2], in assay [3], in [5] and in [6] was inactive. For the same molecule, the AC50 in assay [4] is 3.21 µM (active).

On to `C[N+](C)(CCCNS(=O)(=O)CCC(F)(F)C(F)(F)C(F)(F)C(F)(F)C(F)(F)C(F)(F)F)CC(=O)[O-]`, for which the outcome in assay [1], in assay [2], in [3], in assay [5] and in assay [6] was inactive. Besides, the AC50 in [4] is 0.00659 µM (active).

With `C=CCOCC(CO)(CO)CO`, the outcome in [1], in assay [2], in assay [3], in assay [4], in assay [5] and in assay [6] was inactive.

Turning to `CCc1cccc(CC)c1N(COC)C(=O)CS(=O)(=O)O`, the molecule was classed as inactive in assay [1], in assay [2], in [3], in assay [4], in assay [5] and in [6].

For `CCCCCCc1ccc(N)cc1`, the call in assay [1], in assay [2], in [3] and in assay [5] was inactive. The AC50 in assay [4] was 2.51 µM (active); in [6] it was 6.32 µM (active).

For the molecule `O=C1OC(=O)c2cc(-c3ccc4c(c3)C(=O)OC4=O)ccc21`, the molecule was classed as inactive in [1], in [2], in assay [3], in assay [4], in assay [5] and in assay [6].

In the case of `CC(C)C=O`, the molecule was called inactive in assay [1], in assay [2], in assay [3], in assay [4], in assay [5] and in assay [6]. The AC50 in [4] was 64.6 µM (active).
